Activity calls are given as the source filed them. Calls come from the whole dose curve; as a rule, active = well fitted curve in the direction sought with a large enough effect; inconclusive = small, poorly fitted or top-dose-only effect, or another doubt; inactive = no such curve, though single readings can be large; an effect the other way counts as inactive or inconclusive.
How the values were obtained:
[1] = biological target: Alpha-galactosidase (Coffea arabica) (UniProt Q42656); test: Counterscreen for Glucocerebrosidase Inhibitors: qHTS Assay for Coffee Bean alpha-Galactosidase at pH 4.5 (AID 957); note: series mostly up to about 77 µM
How it was run: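 Coffee bean alpha-galactosidase 2 nM, substrate 4-MU-alpha-Gal 80 uM, pH 4.5 citrate/Tween-20, 20 min RT. Cpd titration 0.7 nM–77 uM. Stop pH 10, fluorescence 365/440 nm; Hill-equation AC50.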

[2] = biological target: Alpha-galactosidase (Coffea arabica) (UniProt Q42656); test: Counterscreen for Glucocerebrosidase Inhibitors: qHTS Assay for Coffee Bean alpha-Galactosidase at pH 5.9 (AID 998)
How it was run: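 Green coffee bean enzyme (2 nM final) was incubated with compounds (0.7 nM–77 uM) and 4-methylumbelliferyl alpha-D-galactopyranoside (80 uM) in citrate buffer pH 5.9, 20 min at room temperature. High-pH stop; fluorescence 365/440 nm; AC50 from Hill fits.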

Chain of Alpha-galactosidase (Coffea arabica) (Q42656 whole entry, looked up): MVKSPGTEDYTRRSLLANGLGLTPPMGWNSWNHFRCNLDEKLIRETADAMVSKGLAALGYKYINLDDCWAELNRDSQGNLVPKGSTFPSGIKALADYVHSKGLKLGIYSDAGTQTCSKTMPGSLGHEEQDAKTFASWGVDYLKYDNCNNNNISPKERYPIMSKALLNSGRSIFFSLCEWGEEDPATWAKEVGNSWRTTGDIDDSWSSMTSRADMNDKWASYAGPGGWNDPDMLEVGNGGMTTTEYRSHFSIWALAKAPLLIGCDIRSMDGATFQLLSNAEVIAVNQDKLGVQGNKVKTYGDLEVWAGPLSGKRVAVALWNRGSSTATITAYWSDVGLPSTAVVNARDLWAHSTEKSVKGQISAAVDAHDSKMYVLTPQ

Row | SMILES | outcome [1] | outcome [2]
1 | CCOC(=O)C1=C(C)NC(C)=C(C(=O)OC)[C@H]1c1cccc(Cl)c1Cl | inactive | inactive
2 | CNC(=O)[C@@H]1O[C@@H](n2cnc3c(N)ncnc32)[C@@H](O)[C@H]1O | inactive | inactive
3 | NC[C@](O)(CS(=O)(=O)O)c1ccc(Cl)cc1 | inactive | inactive
4 | CCCCCCCCCCCCCCCC(=O)O[C@H](CC(=O)O)C[N+](C)(C)C | inactive | inactive
5 | Nc1nc(SCc2ccc([N+](=O)[O-])cc2)c2ncn([C@@H]3O[C@@H](CO)[C@@H](O)[C@H]3O)c2n1 | inactive | inactive
6 | C[C@@H](COc1ccc(/C=C\c2ccccc2)cc1)[N+](C)(C)C | inactive | inactive
7 | CC#CCOC(=O)c1c(C)nc2sc3c(c2c1N)CC[C@@H](O)C3 | inactive | inactive
8 | COCCOC(=O)C1=C(C)NC(C)=C(C(=O)OC(C)C)[C@@H]1c1cccc([N+](=O)[O-])c1 | inactive | inactive
9 | O=C(NCCNC[C@@H](O)COc1ccc(O)cc1)N1CCOCC1 | inactive | inactive
10 | O=c1cc(O)cc(/C=C\c2ccc(O)c(O)c2)o1 | inactive | inactive
11 | CCN1CCC[C@@H]1CNC(=O)c1c(O)c(Cl)cc(Cl)c1OC | inactive | inactive
12 | O=C(O)CCC(=O)N1CCC[C@H]1C(=O)O | inactive | inactive
13 | O=C(O)[C@H]1CN(CCCP(=O)(O)O)CCN1 | inactive | inactive
14 | COc1cc2c(cc1C(F)(F)F)N(C(=O)Nc1cc(F)cc(-c3cccnc3)c1)CC2 | inactive | inactive
15 | C=CCN1CCc2c(cc(O)c(O)c2Br)[C@H](c2ccccc2)C1 | inactive | inactive
16 | C[C@@H]1C(=O)N(C)C(=O)c2nc[nH]c21 | inactive | inactive
17 | CNc1ncnc2c1ncn2[C@@H]1O[C@@H](CO)[C@H](O)[C@@H]1O | inactive | inactive
18 | CCCC[S@@](=N)(=O)CC[C@@H](N)C(=O)O | inactive | inactive
19 | CSC(N)=NCCC[C@@H](N)C(=O)O | inactive | inactive
20 | CCCC[C@]1(C2CCCC2)Cc2cc(OCC(=O)O)c(Cl)c(Cl)c2C1=O | inactive | inactive

Row | SMILES | outcome [1] | outcome [2]
21 | CC(=O)[C@@]1(O)Cc2c(O)c3c(c(O)c2[C@H](O[C@H]2C[C@H](N)[C@H](O)[C@H](C)O2)C1)C(=O)c1ccccc1C3=O | inactive | inactive
22 | O=C1CC[C@H](N2C(=O)c3ccccc3C2=O)C(=O)N1 | inactive | inactive
23 | CC(N)=NCCC[C@H](N)C(=O)O | inactive | inactive
24 | O=C1[C@@H]2C=CC=CC2=NC(=S)N1CCN1CCC(=C(c2ccc(F)cc2)c2ccc(F)cc2)CC1 | inactive | inactive
25 | O[C@@](CCN1CCCCC1)(c1ccccc1)C1CCCCC1 | inactive | inactive
26 | CN(C)C/C=C(\c1ccc(Br)cc1)c1cccnc1 | inactive | inactive
27 | CN1Cc2c(N)cccc2[C@H](c2ccccc2)C1 | inactive | inactive
28 | N[C@]1(C(=O)O)CCc2cc(C(=O)O)ccc21 | inactive | inactive
29 | CC(C)(C)NC[C@H](O)c1cc(O)cc(O)c1 | inactive | inactive
30 | C[C@@](N)(Cc1ccc(O)c(O)c1)C(=O)O | inactive | inactive
31 | COc1cc([C@@H](O)CO)ccc1OS(=O)(=O)O | inactive | inactive
32 | Cc1cccc(C)c1OC[C@H](C)N | inactive | inactive
33 | N[C@@H]1C=CC=C(C(=O)O)C1 | inactive | inactive
34 | C[C@@H](Cc1ccccc1)Nc1ncnc2c1ncn2[C@@H]1O[C@@H](CO)[C@H](O)[C@@H]1O | inactive | inactive
35 | C=C[C@H](N)CCC(=O)O | inactive | inactive
36 | C=C[C@@]1(C)CC(=O)[C@@]2(O)[C@@]3(C)[C@H](O)CCC(C)(C)[C@@H]3[C@H](O)[C@H](OC(C)=O)[C@]2(C)O1 | inactive | inactive
37 | CNc1ncnc2c1ncn2[C@H]1C[C@@H](OP(=O)(O)O)[C@H](COP(=O)(O)O)O1 | inactive | inactive
38 | COc1cc([C@H](O)C(=O)O)ccc1O | inactive | inactive
39 | C[C@@]12C(=O)OC(=O)[C@@]1(C)[C@H]1CC[C@@H]2O1 | inactive | inactive
40 | CC[C@]1(C)CC(=O)NC1=O | inactive | inactive

Row | SMILES | outcome [1] | outcome [2]
41 | C[C@@H](/C=C\c1cccc(Oc2ccc(F)cc2)c1)N(O)C(N)=O | inactive | inactive
42 | CCCCCN(CCCCC)C(=O)[C@H](CCC(=O)O)NC(=O)c1ccc(Cl)c(Cl)c1 | inactive | inactive
43 | O=C(O)/C=C\[C@H](O)c1ccc(Cl)cc1 | inactive | inactive
44 | [N-]=[N+]=Nc1ccc(C(=O)CSC[C@@H](NC(=O)CC[C@@H](N)C(=O)O)C(=O)NCC(=O)O)cc1 | inactive | inactive
45 | COc1cc([C@H](O)CO)ccc1O | inactive | inactive
46 | CCn1cc(C(=O)O)c(=O)c2cc(F)c(N3CCN[C@@H](C)C3)c(F)c21 | inactive | inactive
47 | O=C(O)CCCC[C@H]1CCSS1 | inactive | inactive
48 | CC(=O)N[C@@H](C(=O)O)C(C)(C)SN=O | inactive | inactive
49 | CC1=C(C(=O)O)N2C(=O)[C@@H](NC(=O)[C@@H](N)C3=CCC=CC3)[C@@H]2SC1 | inactive | inactive
50 | NC(=S)NCCC[C@@H](N)C(=O)O | inactive | inactive
51 | CCCCCCCCCCCCC/C=C\[C@@H](O)[C@@H](N)CO | inactive | inactive
52 | C=C(C)[C@@H]1CC=C(C(=O)O)CC1 | inactive | inactive
53 | C#C[C@]1(O)CC[C@H]2[C@H]3CCC4=Cc5oncc5C[C@]4(C)[C@@H]3CC[C@]21C | inactive | inactive
54 | CNC(=O)[C@@H]1O[C@@H](n2cnc3c(NCc4ccc(N)cc4)ncnc32)[C@@H](O)[C@H]1O | inactive | inactive
55 | COC(=O)C1=C(C)NC(C)=C(C(=O)OCCN(C)Cc2ccccc2)[C@@H]1c1cccc([N+](=O)[O-])c1 | inactive | inactive
56 | CCOC(=O)[C@@]12C[C@@H]1/C(=N/O)c1ccccc1O2 | inactive | inactive
57 | CCCN(CCC)C(=O)[C@@H](CCC(=O)O)NC(=O)c1ccccc1 | inactive | inactive
58 | NC[C@@H]1O[C@@H](O[C@H]2[C@@H](O)[C@H](O[C@@H]3[C@H](O)[C@H](N)C[C@H](N)[C@H]3O[C@@H]3O[C@@H](CO)[C@H](O)[C@H](O)[C@@H]3N)O[C@H]2CO)[C@H](N)[C@H](O)[C@@H]1O | inactive | inactive
59 | N[C@H](C(=O)O)[C@@H]1C[C@@H]1C(=O)O | inactive | inactive
60 | C[C@@H](C[N+](C)(C)C)OC(N)=O | inactive | inactive

From PubChem BioAssay (NCATS)
